# High-throughput results from PubChem.
# esBAF inh: Bmi1 luciferase reporter increase in mESCs, primary screen, esBAF inhibitor project, mouse ES cells, Bmi1 luciferase knock-in, single point | AID 602393, 2012 | 350,000 compounds, 2% hits | 24 h; 100% = twice the neutral-well signal | reporter increase, % at 12.5 µM; in the data active means activation above about 40%; inconclusive means no clear call, values can overlap the other calls;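 further: 0% = median of the plate's neutral control wells and 100% = double that signal; a rise in the Bmi1 reporter signal indicates esBAF inhibition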
# SMARCA2 act: SMARCA2 (BRM) function activators, primary screen, cell-based, luminescence, high throughput. MG213 cells, MMTV-luciferase reporter, dexamethasone, overnight. activation, % at 9.1 µM. 370,000 compounds, 1% hits. AID 652017, 2013; in the data active means activation above about 7.8%;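 further: 0% = vehicle wells and 100% = reference activator wells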
# Gli-Sufu block: Gli-Sufu pathway antagonists, primary screen, luciferase luminescence, Sufu-KO-LIGHT cells, uHTS; Sufu-KO-LIGHT fibroblasts, Gli luciferase reporter luminescence; inhibition, % at 5 µM; 340,000 compounds, 0.74% hits;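 active means inhibition above about 55%, limit read from the data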;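 further: 0% = DMSO-treated cells and 100% = wells with medium but no cells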
# Jurkat NFkB inh: inhibitors of induced NF-kB luciferase reporter, primary screen, TCR NF-kB activation inhibitor project, cell-based, luminescence, uHTS. Jurkat, PMA/ionomycin-induced NF-kB luciferase reporter. inhibition, % at 4 µM. 330,000 compounds, 0.53% hits. AID 435003, 2010; in the data active means inhibition above about 50%
# 697 NFkB inh: inhibitors of PMA/ionomycin-induced NF-kB reporter, 697 cells, primary screen, B-cell NF-kB inhibitor project, cell-based, luminescence, uHTS; 697 B-cell NF-kB luciferase reporter, 16 h; inhibition, % at 4 µM; 330,000 compounds, 0.33% hits; AID 435022, 2010; in the data active means inhibition above about 35%
# SMARCA2 act conf: SMARCA2 (BRM) function activators, confirmation, cell-based, luminescence, triplicate; shares compounds with SMARCA2 act; MG213 cells, MMTV-luciferase with dexamethasone, overnight; MG213 cells expressing E1A, Rb sequestered; DMSO wells 0%, reference activator 100%; activation, % at 9.1 µM; 3,500 compounds, 30% hits; AID 652260, 2013;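 active means activation above its plate's cutoff, the mean activation of tested wells plus 3 SD, cut at about 7.9% in these data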
# GAL4-VP16 Luc: GAL4-VP16 luciferase reporter activation, counter-screen for SMARCA2 (BRM) activator project, cell-based, pG5luc, luminescence, high throughput; activation, % at 9.1 µM; shares compounds with SMARCA2 act; HEK293 GAL4-VP16 pG5luc reporter; scaled: DMSO wells 0%, SAHA wells 100%; 3,500 compounds, 41% hits; AID 686939, 2013;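 active means activation above the solvent-only control well mean plus 3 SD, averaged across control plates, cut at about 5.2% in these data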
# Numbers without * were called inactive; u = inconclusive; x = not tested or not shown. Rows were chosen to be rich in hits. Some 3.3% of all compounds tested hit in one or more screens of this group.
SMILES,esBAF inh,SMARCA2 act,Gli-Sufu block,Jurkat NFkB inh,697 NFkB inh,SMARCA2 act conf,GAL4-VP16 Luc
Cc1noc(C)c1NC(=O)N(C)C[C@H]1Oc2c(NC(=O)c3nc4ccccc4s3)cccc2C(=O)N([C@H](C)CO)C[C@@H]1C,1,x,x,x,x,x,x
C=CS(=O)(=O)c1c2cc(OC)ccc2nc2ccc(OC)cc12,x,15*,-6,x,x,-9,13*
COc1ccccc1C1=NOC(CN2C(=O)c3ccccc3S2(=O)=O)C1 (configuration not stated),x,15*,12,-10,-77,7,9.1*
Cn1c(=O)c([N+](=O)[O-])c(NCCc2ccccc2)c2ccccc21,x,12*,10,7,13,1,-1
c1ccc(-n2nnc3ccccc32)cc1,3,1,26,1,-15,x,x
Cn1sc(NC(=O)c2ccc(Cl)cc2)nc1=O,46*,8.4*,-95,-44,-82,3,11*
Cc1ccc(S(=O)(=O)N/N=C\C=C\c2ccccc2)cc1,x,0,0,-12,25,x,x
O=C(Nc1nc2ccc(F)cc2s1)C1CCCO1 (configuration not stated),99*,10*,-81,-100,-113,12*,5.5*
COc1ccc(NC(=O)N2C[C@@H](O)COC[C@H]3O[C@@H](CC(=O)NCc4ccccc4OC)CC[C@@H]32)cc1,1,x,x,x,x,x,x
Cc1c(C(=O)Nc2ccc3c(c2)OCO3)oc2ccccc12,50*,9.7*,-115,-124,-123,0,11*
Cc1ccc(NC(=O)CCC(=O)c2cccs2)c(O)c1,x,10*,0,-33,-2,7,3
COc1cc(/C=N/NC(=O)c2nonc2C)ccc1O,30,9.4*,-3,-9,-14,6,0
CCCC(=O)Nc1nnc(-c2ccc3c(c2)OCCO3)o1,x,10*,-16,-30,0,6,4
O=C(Nc1cc(Cl)ccc1Cl)c1ccco1,-4,5,16,2,-8,x,x
COc1ccc(NC(=O)Nc2ccc3c(c2)C(=O)N([C@H](C)CO)C[C@H](C)[C@H](CN(C)S(C)(=O)=O)O3)cc1,0,x,x,x,x,x,x
O=Cc1ccc(OCC(=O)N2CCc3ccccc32)c(Br)c1,36,-1,-30,-111,-67,x,x
Cc1ccc2c(c1)C(=NC1CCCCC1)c1cc3ccccc3nc1-2,x,11*,x,x,x,11*,7.6*
O=C(COC(=O)c1cccs1)c1ccccc1,32,6,4,-14,-8,x,x
CSc1ccc(/C=N/NC(=O)c2cc(O)cc(O)c2)cc1,1,9.3*,5,-18,-24,9.4*,5.4*
C[C@@H]1CN([C@H](C)CO)C(=O)Cc2cc(NC(=O)CCCCCC(=O)Nc3ccccc3N)ccc2O[C@@H]1CN(C)S(=O)(=O)c1ccc(Cl)cc1,-3,x,x,x,x,x,x
CC1=NN(Cc2ccccc2)C(=O)C1,-2,10*,12,12,-69,-4,1
Cc1c(C(=O)OCC(=O)c2ccc3c(c2)OCCO3)oc2ccccc12,31,8.0*,-10,-21,-4,4,2
COc1cccc(-c2cnc3c(c2)C(=O)N([C@H](C)CO)C[C@H](C)[C@@H](CN(C)C(=O)CN(C)C)O3)c1,1,x,x,x,x,x,x
CC(C)N(C(=O)COC(=O)c1ccccc1C(=O)c1ccc(Cl)c([N+](=O)[O-])c1)C(C)C,x,1,4,-7,-11,x,x
CCCCOc1ccc(-c2nc(-c3cccnc3)no2)cc1,7,7,-60,-85,-145,x,x
SMILES,esBAF inh,SMARCA2 act,Gli-Sufu block,Jurkat NFkB inh,697 NFkB inh,SMARCA2 act conf,GAL4-VP16 Luc
O=C(Nc1ccc(CCC(=O)N2CCCC2)cc1)c1ncn[nH]1,0,8.2*,-4,9,20,-5,2
CC(NC(=O)CCC(=O)c1cccs1)c1ccccc1 (configuration not stated),-6,0,-5,-15,3,x,x
c1ccc(N=Nc2ccc(C3=NCCO3)cc2)cc1,-36,10*,x,x,x,9.2*,9.8*
N#C/C(=C\c1ccc(O)c(O)c1)C(=O)Nc1ccccc1,u,9.8*,29,17,-77,0,4
COc1ccc(-c2nnc(N)s2)cc1,29,5,-30,-28,9,x,x
C[C@H]1CN([C@@H](C)CO)C(=O)Cc2cc(NS(=O)(=O)c3cccs3)ccc2O[C@@H]1CN(C)C(=O)NC1CCCCC1,-2,x,x,x,x,x,x
COc1ccc(CNC(=O)COC(=O)c2cccn2C)cc1,0,1,-3,-11,7,x,x
CCc1nnc(N/N=C/c2ccccc2Cl)n1N,-37,-3,-10,9,12,x,x
O=C(C[C@@H]1CC[C@H](NC(=O)c2ccc3c(c2)OCO3)[C@@H](CO)O1)NCc1ccc(Oc2ccccc2)cc1,-18,x,x,x,x,x,x
CCn1c(=O)c([N+](=O)[O-])c(NCCc2ccccc2)c2ccccc21,x,x,2,5,-14,x,x
COc1cccc(-c2ccc3c(c2)O[C@H](CN(C)C)[C@H](C)CN([C@H](C)CO)S3(=O)=O)c1,1,x,x,x,x,x,x
COc1ccc(C(=O)COC(=O)c2cccs2)cc1,68*,11*,-8,4,-4,3,10*
Cc1noc(C)c1NC(=O)N(C)C[C@@H]1Oc2c(NC(=O)c3ccncc3)cccc2C(=O)N([C@@H](C)CO)C[C@@H]1C,-5,x,x,x,x,x,x
Cc1ccc2nc(N3C(=O)CNC3=S)sc2c1,x,15*,-72,-28,-213,-4,16*
Cc1nonc1C(=O)N/N=C/c1ccccc1,23,2,1,-8,1,x,x
Cc1noc(C)c1NC(=O)Nc1ccc2c(c1)CC(=O)N([C@@H](C)CO)C[C@@H](C)[C@H](CN(C)CC1CC1)O2,1,x,x,x,x,x,x
Oc1c(N=Nc2ccc(F)cc2)ccc2ccccc12,-9,11*,-91,-141,-243,4,8.6*
O=C(CCOc1ccccc1)Nc1ccc(Br)cc1,u,11*,-3,-57,-44,8,5.3*
CC(C)NC(=O)N(C)C[C@H]1Oc2ccc(NC(=O)Cn3cnnn3)cc2C(=O)N([C@H](C)CO)C[C@H]1C,-1,x,x,x,x,x,x
Cc1ccc(Nc2nc3ccccc3[nH]2)nc1,30,8.7*,-74,-62,-168,7,19*
c1ccc(CNn2nnc3ccccc32)cc1,x,12*,x,x,x,10.0*,11*
